Giardia FBPA inh-1: inhibitors of Giardia lamblia fructose-1,6-bisphosphate aldolase | A8B2U2 | purified Giardia FBPA | Potency, µM (doses to about 59.6 µM), for the others: top-dose activity, negative = inhibition, hits mostly inhibitors | 290,000 tested, 0.71% active | AID 2451; further: potency means the concentration at half of the fitted maximal effect; on the % scale 0 is the no-effect control and ±100 the full control effect; nearly all actives have a fitted effect of over 55% in size
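Giardia FBPA (40 nM reagent) was preincubated 10 min at RT with compound (up to 57.5 uM final), then substrate plus GAPDH/TPI/NAD/arsenate coupling system with diaphorase/resazurin was added; resorufin fluorescence (525/598 nm) was read after 20 min.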
Sm TGR inh: S. mansoni TGR enzyme inhibition | Potency, µM (doses to about 114 µM), without a hit: at the highest dose activity change, negative = inhibition, usual class: inhibitors | purified TGR, DTNB reduction, TNB absorbance 405 nm | 360,000 tested, 3% active | Q962Y6 | AID 485364; further: potency means the concentration at half of the fitted maximal effect; on the % scale 0 is the no-effect control and ±100 the full control effect; nearly all actives have a fitted effect of over 60% in size
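Kinetic colorimetric format: TGR-catalysed, NADPH-driven DTNB reduction monitored via TNB absorbance. Enzyme dispensed at 20 nM; compound exposure 15 min at room temperature before reaction start.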
Cycloheximide cs: affects cycloheximide protein synthesis inhibition readout, counter-screen. cell reporter, cycloheximide protein synthesis inhibition counterscreen. max response, %. 300,000 tested, 12% active. AID 2314; in the data active means max response mostly above about 13%, no sharp cut-off; inactive means mostly below about 14%; further: read at 38.3 µM for the half of the compounds with a filed dose; 0% is about no effect
Shiga toxin inh: Shiga toxin inhibition; Vero cells, Shiga toxin protein synthesis inhibition reporter; inhibition, % at 38.7 µM; 290,000 tested, 9.2% active; AID 2315; in the data active means inhibition mostly above about 28%, no sharp cut-off; inactive means mostly below about 43%; further: 0% is about no effect
TbPYK inhibitor: blocks Trypanosoma brucei pyruvate kinase; Q57TT1; TbPYK enzyme, Kinase-Glo Plus ATP luminescence, 45 min; Potency, µM (highest dose often 76.8 µM), inactives show top-dose activity, negative = inhibition, most hits filed as inhibitors; 410,000 tested, 0.12% active; further: potency means the concentration at half of the fitted maximal effect; on the % scale 0 is the no-effect control and ±100 the full control effect; nearly all actives have a fitted effect of over 50% in size
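Quantitative HTS: titrated library compounds versus trypanosomal pyruvate kinase in TEA buffer (pH 7.2) containing KCl, MgCl2, BSA and Tween-20. Reactions were initiated with ADP, 130 uM final. Kinase-Glo Plus luminescence was read after 45 min at RT.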
LmPK inh: blocks Leishmania mexicana pyruvate kinase activity; Q27686; Potency, µM (doses to about 57.5 µM), for inactives: at the highest dose activity change, negative = inhibition, usual class: inhibitors; purified LmPK, Kinase-Glo ATP luminescence, 1 h; 290,000 tested, 0.37% active; further: potency means the concentration at half of the fitted maximal effect; on the % scale 0 is the no-effect control and ±100 the full control effect
Target sequence (Q27686 whole entry, looked up): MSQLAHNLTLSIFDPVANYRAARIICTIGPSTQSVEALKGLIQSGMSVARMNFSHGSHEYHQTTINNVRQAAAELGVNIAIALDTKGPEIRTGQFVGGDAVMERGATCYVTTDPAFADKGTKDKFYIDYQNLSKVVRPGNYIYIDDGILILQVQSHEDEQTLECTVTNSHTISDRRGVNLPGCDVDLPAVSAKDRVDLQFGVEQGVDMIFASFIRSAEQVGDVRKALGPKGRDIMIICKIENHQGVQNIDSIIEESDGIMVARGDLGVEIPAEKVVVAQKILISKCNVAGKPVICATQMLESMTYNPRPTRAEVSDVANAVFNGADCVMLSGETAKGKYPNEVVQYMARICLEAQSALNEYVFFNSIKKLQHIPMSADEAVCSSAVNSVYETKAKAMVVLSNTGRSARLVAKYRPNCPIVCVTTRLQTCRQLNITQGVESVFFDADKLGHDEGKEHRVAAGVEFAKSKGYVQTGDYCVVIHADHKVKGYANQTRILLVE
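0.1 nM LmPK, 0.5 mM PEP, 0.1 mM ADP; 50 mM imidazole pH 7.2, 7 mM MgCl2, 50 mM KCl; 1 h RT. Kinase-Glo luminescence readout, normalized to no-enzyme (full inhibition) and uninhibited wells.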
Giardia growth: Giardia lamblia growth inhibition | shares compounds with Giardia FBPA inh-1 | Giardia lamblia trophozoite growth inhibition | Potency, µM (series often up to 57.5 µM), without a hit: at the top dose activity change, negative = inhibition, most hits filed as inhibitors | 1,500 tested, 5% active;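 further: potency means the concentration at half of the fitted maximal effect; trophozoites exposed to compound for 48 h at 37 °C; on the % scale 0 is the no-effect control and ±100 the full control effect; nearly all actives have a fitted effect of over 70% in size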
Mammal cell tox: mammalian cytotoxicity of Giardia aldolase inhibitor hits; shares compounds with Giardia FBPA inh-1; mammalian cell viability counter-screen, qHTS; Potency, µM (doses to about 57.5 µM), inactives show at the top dose viability change, negative = toxicity, hits mostly inhibitors; 1,500 tested, 4% active; AID 2786;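 further: Chinese hamster ovary cells used as mammalian cytotoxicity surrogate; viability measured as cellular ATP by luminescence; potency means the concentration at half of the fitted maximal effect; compound exposure lasted 48 h before reading; on the % scale 0 is the no-effect control and ±100 the full control effect; nearly all actives have a fitted effect of over 60% in size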
Giardia FBPA inh-2: confirmation of Giardia fructose-bisphosphate aldolase inhibitors. shares compounds with Giardia FBPA inh-1. purified Giardia aldolase enzyme activity, qHTS. Potency, µM (top dose mostly 57.5 µM), for inactives: at the top dose activity change, negative = inhibition, actives largely listed as inhibitors. 1,500 tested, 5% active. AID 2787; further: potency means the concentration at half of the fitted maximal effect; on the % scale 0 is the no-effect control and ±100 the full control effect; nearly all actives have a fitted effect of over 45% in size
Rabbit aldolase: rabbit FBP aldolase inhibition by Giardia aldolase hits; shares compounds with Giardia FBPA inh-1; Rabbit muscle FBPA enzyme inhibition, selectivity counter-screen; Potency, µM (highest dose often 57.5 µM), without a hit: at the highest dose activity, negative = inhibition, actives largely listed as inhibitors; 1,500 tested, 4% active; AID 2794; further: potency means the concentration at half of the fitted maximal effect; on the % scale 0 is the no-effect control and ±100 the full control effect; nearly all actives have a fitted effect of over 60% in size
GAPDH coupling: GAPDH inhibition flagged for Giardia aldolase hits; shares compounds with Giardia FBPA inh-1; 1,500 tested, 6% active; GAPDH coupling enzyme counterscreen, biochemical, qHTS; Potency, µM (series often up to 57.5 µM), without a hit: at the highest dose activity change, negative = inhibition, most hits filed as inhibitors; AID 2795; further: potency means the concentration at half of the fitted maximal effect; on the % scale 0 is the no-effect control and ±100 the full control effect; nearly all actives have a fitted effect of over 55% in size
* marks the source's active call; other numbers are inactive results; ? = inconclusive; · = no result shown; [ ] = remark or other dose. Shown is part of a subset that was picked to be rich in hits. Unless noted, the call rests on the fitted dose curve; in most records, active means well fitted curve in the direction sought with a large enough effect; inconclusive means small, poorly fitted or top-dose-only effect, or another doubt; inactive means no such curve, though single readings can be large; an effect the other way counts as inactive or inconclusive.

SMILES | Giardia FBPA inh-1 | Sm TGR inh | Cycloheximide cs | Shiga toxin inh | TbPYK inhibitor | LmPK inh | Giardia growth | Mammal cell tox | Giardia FBPA inh-2 | Rabbit aldolase | GAPDH coupling
CCOC(=O)N1CCN(C(=O)C2CCC(=O)N(Cc3ccccc3OC)C2)CC1 (stereo not drawn) | · | · | · | · | -3% | · | · | · | · | · | ·
O=C(Nc1nccs1)C1CC2CCC1C2 (stereo not drawn) | 0% | -1% | 5 | 33 | -15% | 0% | · | · | · | · | ·
C/C(CC(=O)Nc1ccc(Cl)cc1C(F)(F)F)=N\NC(N)=S | 20µM* | 1% | 11 | 10 | -5% | -8% | 3%[10.4 µM] | 12% | 17% | 9% | 14%
CCOc1ccccc1C(=O)N1CCC(c2nc3ccccc3o2)CC1 | · | 1% | · | · | -1% | · | · | · | · | · | ·
Cn1nnc(NC(=S)NC(=O)Cc2ccccc2)n1 | 1.6µM* | · | 6 | 17 | -2% | 5% | -13%[38.3 µM] | -5% | -7% | -5% | -1%
COc1cc(/C=N/Nc2nc(C)cc(C)n2)cc(OC)c1OC | 16µM* | 0% | 4 | 22 | 3% | -2% | 6% | 2% | 2% | 0% | 10%
NS(=O)(=O)c1ccc(NC(=S)NC(=O)c2cccs2)cc1 | 18µM* | 17% | 9 | 28 | -3% | 1% | ? | 7% | 7% | 5% | 4%
CC(=O)Nc1cccc(NS(=O)(=O)c2cc3c4c(c2)CCN4C(=O)CC3)c1 | · | -5% | · | · | -2% | · | · | · | · | · | ·
COC(=O)c1ccc(CC(=O)c2c(C)cc(O)cc2O)o1 | 16µM* | 22µM* | -7 | -14 | -23% | 5% | -16% | 6% | 16µM* | 40µM* | ?
Cc1c(C(=O)O)c(C(=O)O)nc2ccc(N3CCOCC3)cc12 | 11µM* | -17% | 7 | -6 | · | 0% | 25% | 8% | ? | -21% | ?
CCCN=C1N(C)C[C@@H]2[C@@H]3C(=O)N(C)C(=O)[C@@H]3[C@](C)(C(=O)OC)N12 | · | · | · | · | 3% | · | · | · | · | · | ·
CCc1ccc(S(=O)(=O)NCCc2csc3nc(-c4ccccc4)nn23)s1 | · | 5% | · | · | 1% | · | · | · | · | · | ·
CN(C)CCNc1ncnc2c1ncn2[C@H]1CN(Cc2ccc3c(c2)OCO3)C[C@@H](CO)O1 | · | · | · | · | -3% | · | · | · | · | · | ·
O=C(CNC(=O)c1ccccc1Cl)N/N=C/c1ccc2c(c1)OCO2 | -11% | -7% | 14 | 15 | 2% | 0% | · | · | · | · | ·
COc1ccc(/C=N/n2c(C)nc3ccccc3c2=O)cc1 | 2% | -12% | -2 | 38 | 2% | 1% | · | · | · | · | ·
COc1cc(CN2C[C@@H](CO)O[C@@H](n3cnc4c(NC5CCC5)ncnc43)C2)cc(OC)c1OC | · | · | · | · | 5% | · | · | · | · | · | ·
CCOc1ccc(-n2nc3ccc(NC(=O)c4ccc(C)cc4C)cc3n2)cc1 | · | 27% | · | · | 5% | · | · | · | · | · | ·
NS(=O)(=O)c1ccc(NC(=S)NC(=O)c2ccc(Br)o2)cc1 | 18µM* | -6% | 7 | 17 | -12% | -4% | 7%[10.4 µM] | 0% | -3% | 6% | 6%
O=C(CN1CCOCC1)Nc1nc2ccc(Cl)cc2s1 | 6.3µM* | -12% | 22* | 38 | 1% | 0% | -5% | -20% | 5% | 8% | 7%

Compound activity as filed in PubChem.
